In PubChem BioAssay:
Results filed as inconclusive are left out. Activity calls are given as the source filed them. Unless noted, no stated cut-off is given here; in the data, active means inhibition above about 80%; inactive means the rest.

Experiments:
[1] = tested on: Aerobactin synthetase IucA (Klebsiella pneumoniae); assay: IucA aerobactin synthetase inhibitors, biochemical, Tocris library, absorbance (AID 1345561; call rule not given here;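 further: 100% = enzyme without compound and 0% = no enzyme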); details: purified IucA enzyme assay, absorbance (OD) read-out; stronger effect = lower value;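 tested at 8 µM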
[2] = growth inhibition of DIPG glioma cells, dose response, cell-based, SU-DIPG-XIII, MIPE5.0, CellTiter-Glo, qHTS (AID 1347064; cut-off not given, nearly all actives have AC50 up to about 23 µM;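 on AC50: cells exposed to compound for 48 hours before the viability read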); details: SU-DIPG-XIII viability, CellTiter-Glo ATP luminescence
[3] = viability loss in pontine glioma line – cell-based, SU-DIPG-XXV, MIPE5.0, CellTiter-Glo, qHTS, dose response (AID 1347065; cut-off not given, nearly all actives have AC50 up to about 26 µM;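 further: cells exposed to compound for 48 hours before ATP readout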); details: CellTiter-Glo ATP luminescence
[4] = SU-DIPG-XXV glioma cell viability, MIPE5.0 library, qHTS (AID 1347068; cut-off not given, nearly all actives have IC50 up to about 30 µM)
[5] = sensitizers of A549 cells to miR-34 induction, primary screen, imaging, A549 dox-inducible miR-34, nuclei and caspase counts (AID 1347080;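 active means compounds whose cell count with miR-34 switched on is under 0.7 times the count with it off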); details: A549 miR-34 inducible, Hoechst nuclei count, 48 h
[6] = viability rescue of complex I mutant cybrids, primary screen, cell-based, galactose medium, ATP luminescence (AID 1645843;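 active means z-score of at least 1.8 in each of two replicates, scored against plate mean and spread of sample wells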;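 further: positive z means more ATP and so rescue of galactose-driven cybrid death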); details: complex I mutant cybrid cells, 72 h, stronger effect = higher value
[7] = LFS_MB_P medulloblastoma growth inhibition, cell-based, chromothripsis tumors, cisplatin or BGB combos (AID 1671449); details: LFS_MB_P medulloblastoma cells;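 further: cells exposed for 96 hours; 0% = vehicle DMSO and 100% = killing by high DMSO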
[8] = HDN33 neuroblastoma growth inhibition, cell-based, chromothripsis tumors, cisplatin or BGB combos (AID 1671450); details: HDN33 neuroblastoma cells, stronger effect = higher value;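 further: cells exposed to compound for four days; 0% = vehicle DMSO and 100% = cell killing by high DMSO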
[9] = ICB984 medulloblastoma cell growth inhibition, synergistic combos for chromothripsis tumors, cisplatin or BGB combos (AID 1671451; call rule not given here;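 further: cells exposed for 96 hours before readout; 0% = vehicle DMSO and 100% = killing by high DMSO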); details: ICB984 medulloblastoma cells, drug combinations, stronger effect = higher value
[10] = LFS_MB_1R medulloblastoma cell growth inhibition, synergistic combos for chromothripsis tumors, cisplatin or BGB combos (AID 1671452); details: LFS_MB_1R medulloblastoma cells, stronger effect = higher value;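 further: cells exposed for 96 hours before readout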
[11] = HTB85 osteosarcoma cell growth inhibition, synergistic combos for chromothripsis tumors, BGB or cisplatin IC20 combos (AID 1671453); details: HTB85 osteosarcoma cells, drug combinations, stronger effect = higher value;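 further: cells exposed for 96 hours before readout; 0% = vehicle DMSO and 100% = high DMSO killing control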
[12] = CRL2098 osteosarcoma cell growth inhibition, synergistic combos for chromothripsis tumors, BGB or cisplatin IC20 combos (AID 1671454); details: CRL2098 osteosarcoma cells, drug combinations, stronger effect = higher value;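 further: cells exposed for 96 h before readout; 0% = vehicle DMSO and 100% = killing by high DMSO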
[13] = HD-MB03 medulloblastoma cell growth inhibition, synergistic combos for chromothripsis tumors, BGB or cisplatin IC20 combos (AID 1671455; in the data active means inhibition above about 83%;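 further: 0% = vehicle DMSO and 100% = high DMSO as cytotoxic control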); details: HD-MB03 medulloblastoma cells, stronger effect = higher value
[14] = UWB1.289 ovarian carcinoma cell growth inhibition, synergistic combos for chromothripsis tumors, BGB or cisplatin combos (AID 1671456); details: UWB1.289 ovarian carcinoma cells, stronger effect = higher value;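 further: cells exposed to compound for four days; 0% = vehicle DMSO and 100% = killing by high DMSO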
[15] = LFS_MB_2R medulloblastoma cell growth inhibition, synergistic combos for chromothripsis tumors, cisplatin combos (AID 1671457); details: LFS_MB_2R medulloblastoma cells, stronger effect = higher value;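 further: cells exposed to compound for four days before readout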
[16] = MDA-MB-436 breast carcinoma cell growth inhibition, synergistic combos for chromothripsis tumors, BGB or cisplatin combos (AID 1671458; call rule not given here;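 further: cells exposed for 96 hours; 0% = vehicle DMSO and 100% = killing by high DMSO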); details: MDA-MB-436 breast carcinoma growth inhibition, drug combinations, stronger effect = higher value
[17] = UWB1.289_BRCA1 ovarian cancer growth, cell-based, BGB or cisplatin combinations (AID 1671459); details: UWB1.289 BRCA1 ovarian carcinoma, drug combinations, stronger effect = higher value
[18] = human astrocyte viability loss, single and combined drugs, cytotoxicity control for chromothriptic childhood tumor combination screen, cell-based, BGB or cisplatin IC20 combos (AID 1671460); details: Human astrocytes, drug combinations, stronger effect = higher value;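 further: cells exposed to compounds for 96 hours before viability readout; 0% = vehicle and 100% = killing control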
[19] = growth inhibition of BT084 medulloblastoma cells, cell-based, ICGC_MB145, cisplatin and BGB IC40 combos (AID 1671461); details: drug combinations, stronger effect = higher value;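 further: cells exposed to drugs for 96 hours; 0% = vehicle DMSO and 100% = high DMSO full killing control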
[20] = growth inhibition of RCMB18 medulloblastoma cells, cell-based, cisplatin and BGB IC40 combos (AID 1671462); details: stronger effect = higher value;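 further: cells exposed to compound for four days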
[21] = growth inhibition of CRL1545 osteosarcoma cells, cell-based, cisplatin and BGB IC20 combos (AID 1671464); details: stronger effect = higher value;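 further: cells exposed to compound for 96 hours before readout; 0% = vehicle DMSO and 100% = high DMSO killing control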
[22] = growth inhibition of DIPG glioma cells, dose response, cell-based, SU-DIPG-XVII, MIPE5.0, CellTiter-Glo, qHTS (AID 1347060; cut-off not given, nearly all actives have AC50 up to about 26 µM;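 further: cells exposed to compound for 48 hours before viability readout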); details: SU-DIPG-XVII viability, CellTiter-Glo ATP luminescence
[23] = JHH-DIPG-1 glioma cell viability, MIPE5.0 library, CellTiter-Glo luminescence, qHTS (AID 1347067; cut-off not given, nearly all actives have AC50 up to about 26 µM;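 further: cells exposed to compound for 48 hours before readout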); details: JHH-DIPG-1 glioma viability, CellTiter-Glo ATP luminescence
[24] = stronger effect = lower value, cell number ratio, induced over uninduced
[25] = measured here: relative caspase fold change +Dox/-Dox
[26] = measured here: total cells with miR-34 induction, stronger effect = lower value
[27] = measured here: total cells without miR-34 induction
[28] = measured here: combination with BGB IC40, at 0.05 µM
[29] = measured here: with BGB IC20 combination, at 0.5 µM
[30] = measured here: with cisplatin IC20 combination, at 0.5 µM
[31] = measured here: combination with cisplatin, at 0.5 µM
[32] = measured here: combination with cisplatin, at 5 µM

SMILES: O=c1ncccn1[C@@H]1O[C@H](CO)[C@@H](O)[C@H]1O
- remaining activity [1]: 115% (inactive)
- outcome [2]: inactive
- outcome [3]: inactive
- outcome [4]: inactive
- fold change [5, 24]: 1 (inactive)
- fold change [5, 25]: 1.17
- cell count [5, 26]: 7460
- cell count [5, 27]: 7440
- z-score [6]: -0.025 (inactive)
- inhibition ([7]; at 0.5 µM, stronger effect = higher value): 94.5% (active)
- inhibition ([7]; measured here: combination with BGB IC20, at 0.005 µM): -19.6%
- inhibition ([7]; measured here: combination with BGB IC40, at 0.005 µM): -15.6%
- inhibition [7, 28]: -21.7%
- inhibition ([7]; measured here: combination with cisplatin, at 0.5 µM, stronger effect = higher value): 116%
- inhibition ([7]; measured here: combination with cisplatin, at 5 µM, stronger effect = higher value): -26.6%
- inhibition ([8]; BGB combo, at 5 µM): -58.6%
- inhibition ([8]; at 0.5 µM): -38.5% (inactive)
- inhibition ([8]; cisplatin combo, at 5 µM): -44.1%
- inhibition [8, 29]: -41.3%
- inhibition [8, 30]: -33.1%
- inhibition ([8]; single agent, at 5 µM): -32.1%
- inhibition ([9]; BGB IC20 combo, at 0.005 µM): 4.35%
- inhibition ([9]; BGB IC40 combo, at 0.005 µM): -50.2%
- inhibition ([9]; BGB IC40 combo, at 0.05 µM): -18%
- inhibition ([9]; at 0.5 µM): -16.8% (inactive)
- inhibition ([9]; cisplatin combo, at 0.05 µM): -22.2%
- inhibition ([9]; cisplatin combo, at 0.5 µM): -22.8%
- inhibition ([9]; cisplatin combo, at 5 µM): -30.8%
- inhibition ([9]; measured here: 5 uM single agent, at 5 µM): -3.85%
- inhibition ([10]; at 0.5 µM): -27.9% (inactive)
- inhibition [10, 28]: -35.3%
- inhibition [10, 31]: -51%
- inhibition [10, 32]: -58.9%
- inhibition ([11]; at 0.5 µM): -26.7% (inactive)
- inhibition ([11]; measured here: with BGB IC20, at 0.5 µM): -35%
- inhibition ([11]; measured here: with BGB IC20, at 5 µM): -20.6%
- inhibition ([11]; measured here: with cisplatin IC20, at 0.5 µM): -23.7%
- inhibition ([11]; measured here: with cisplatin IC20, at 5 µM): -31.4%
- inhibition ([11]; single agent, at 5 µM): -19.2%
- inhibition ([12]; at 0.5 µM): -74.1% (inactive)
- inhibition ([12]; measured here: combination with BGB at IC20, at 0.5 µM): -48.3%
- inhibition ([12]; measured here: combination with cisplatin at IC20, at 0.5 µM): -120%
- inhibition ([13]; at 0.5 µM): -21.4% (inactive)
- inhibition ([13]; measured here: combo with BGB at IC20, at 0.5 µM): -26.7%
- inhibition ([13]; measured here: combo with cisplatin at IC20, at 0.5 µM): -23%
- inhibition ([14]; at 0.5 µM): -19.3% (inactive)
- inhibition ([14]; measured here: inhibition with BGB combination, at 0.05 µM): 1.76%
- inhibition ([14]; measured here: inhibition with cisplatin combination, at 0.05 µM): -40%
- inhibition ([15]; at 0.5 µM): -6.18% (inactive)
- inhibition [15, 31]: -23.5%
- inhibition [15, 32]: -12.7%
- inhibition ([16]; at 0.5 µM): -13.6% (inactive)
- inhibition ([16]; measured here: BGB combination, at 0.5 µM): -17.7%
- inhibition ([16]; measured here: BGB combination, at 5 µM): -15.1%
- inhibition ([16]; measured here: cisplatin combination, at 0.5 µM): -10.4%
- inhibition ([16]; measured here: cisplatin combination, at 5 µM): -7.02%
- inhibition ([17]; BGB combination, concentration series, at 5 µM): -30%
- inhibition ([17]; at 0.5 µM): -19.1% (inactive)
- inhibition ([17]; cisplatin combination, concentration series, at 5 µM): -22.8%
- inhibition ([18]; at 0.5 µM): -3.28% (inactive)
- inhibition ([18]; measured here: combo with BGB IC20, at 0.5 µM): -9.39%
- inhibition ([18]; measured here: combo with cisplatin IC20, at 0.5 µM): 1.77%
- inhibition ([19]; at 0.5 µM): -5.93% (inactive)
- inhibition ([19]; cisplatin combination, at 0.5 µM): -27.2%
- inhibition ([19]; cisplatin combination, at 5 µM): -19.4%
- inhibition ([19]; measured here: BGB IC40 combination 0.05 uM, at 0.05 µM): -6.16%
- inhibition ([19]; single agent, at 5 µM): -11.2%
- inhibition ([20]; at 0.5 µM): -16.2% (inactive)
- inhibition ([20]; cisplatin combo, at 5 µM): -19.8%
- inhibition ([20]; measured here: BGB IC40 combination, at 0.05 µM): 3.99%
- inhibition [20, 31]: -35.7%
- inhibition ([20]; single agent, at 5 µM): -29.5%
- inhibition ([21]; at 0.5 µM): -31.3% (inactive)
- inhibition [21, 29]: -27.5%
- inhibition [21, 30]: -35.4%
- inhibition ([21]; single agent, at 0.05 µM): -12.6%
- inhibition ([21]; single agent, at 5 µM): -36.3%

SMILES: CNC(=O)[C@H]1O[C@@H](n2cnc3c(NCc4cccc(I)c4)nc(Cl)nc32)[C@H](O)[C@@H]1O
- remaining activity [1]: 96.8% (inactive)
- AC50 [22]: 18.6 µM (active)
- AC50 [2]: 16.6 µM (active)
- AC50 [23]: 23.5 µM (active)
- outcome [4]: inactive
- fold change [5, 24]: 0.954 (inactive)
- fold change [5, 25]: 0.816
- cell count [5, 26]: 5880
- cell count [5, 27]: 6160
- z-score [6]: -0.4 (inactive)
